Bioassay records from PubChem.
A selection follows.
aSyn 5UTR act – Activators working through SNCA 5'UTR binding (MLPCN). alpha-synuclein 5'UTR reporter, activators screen. hit rate 7.1% among 300,000. activity score, % (tested at 7.5 µM), hits read low; in the data active means activity score below about -60%
* = called active by the depositor.

SMILES	aSyn 5UTR act
Cc1ccnc(NC(=O)c2cccs2)c1	-118*
Cc1ccc(N2C(=O)CC(Sc3nc(C)cc(C)n3)C2=O)cc1 (configuration not stated)	-63*
COc1ccc(/C=C2/C(=O)N(c3ccccc3)N=C2C)cc1	61
Cc1cc(C(=O)COC(=O)C2=COCCO2)c(C)n1-c1cccc(F)c1	-156*
Cc1nc2ccc(NC(=O)N3CCCCC3)cc2s1	-106*
c1ccc(CSc2ncnc3c2cnn3-c2ccccc2)cc1	-142*
Cc1cccc(/C=N/N2CCN(c3ccccc3)CC2)c1	-140*
O=C(CCOc1ccccc1)Nc1ccc(Br)cc1	-113*
O=C(c1cnn2cccnc12)N1CCN(c2ccccc2)CC1	-64*
CCOC(=O)c1c(C)oc2c1c1c(c3ccccc32)OCN(CCCC(=O)O)C1	-108*
CCCn1ncc2c(Nc3ccc(C)c(C)c3)ncnc21	-92*
Cc1cccc(-c2nc3cc(NC(=O)C4CCCO4)ccc3o2)c1 (configuration not stated)	72
O=C(CCc1ccccc1)Nc1c(F)cccc1F	-133*
O=C(Nc1ccccn1)Nc1cccs1	-77*
N#Cc1ccsc1NC(=O)c1ccc(Cl)c([N+](=O)[O-])c1	-116*
O=C(Nc1nnc(-c2ccco2)o1)c1ccc([N+](=O)[O-])s1	-71*
COc1ccc(-c2noc(-c3ccc(Br)o3)n2)cc1	-212*
Cc1cc(N2CCOCC2)n2ncc(-c3ccccc3Cl)c2n1	-160*
Cc1ccc(-c2cc(-c3ccccc3Cl)[nH]n2)c(O)c1	-221*
COC(=O)c1ccc(/C=C/C(=O)c2cccc(OC)c2)cc1	-71*
Cc1cc(N2CCOCC2)nc2ccc(NC(=O)CCC(=O)N3CCN(c4ccccc4F)CC3)cc12	-127*
Cc1nc(Nc2ccc3c(c2)OCCO3)c2c(C)c(C)sc2n1	-72*
CC(C)(C)c1ccc(OCc2nc(-c3ccccn3)no2)c(Br)c1	-190*
CSc1ccccc1OCc1cc(C(=O)N2CCCC2c2nonc2C)no1 (configuration not stated)	-144*
O=C(Nc1nc2ccsc2c(=O)s1)c1ccc(F)cc1	-158*
SMILES	aSyn 5UTR act
Nc1ccc(Cc2nc3c(ccc4ccccc43)[nH]2)cc1	-171*
O=C(/C=C/c1ccccc1Cl)c1ccc[nH]1	-343*
CCOC(=O)C1=C(CSc2nc(-c3ccccc3)ccc2C#N)OC(N)=C(C#N)C1c1ccc(OC)cc1 (configuration not stated)	-184*
Brc1ccc(-c2cn3nc4c(nc3n2)CCCC4)cc1	93
CCCOc1ccc(C(=O)Nc2nc(C)c(Cc3ccc4c(c3)OCO4)s2)cc1	-68*
Cc1cccc(NCc2cccc3ccccc23)n1	-67*
NC(=O)C1CCN(C(=S)c2ccc(-c3ccc(Br)cc3)o2)CC1	-127*
Cc1ccsc1/C=N/Nc1nc2ccccc2[nH]1	-213*
CN1CCN(c2nc(-c3cc4ccccc4o3)cs2)CC1	-142*
COc1cc(OC)cc(C(=O)/C=C2\Sc3ccccc3N2C)c1	-154*
c1ccc(-c2ccc(-c3ccncn3)cc2)cc1	-78*
CC(C)Oc1ccc(C(=O)NC2CCCCC2)cc1	-91*
COc1cc2c(c(OC)c1OC)-c1ccc(OC)c(=O)cc1[C@@H](NC(C)=O)CC2	96
Cc1nn(-c2nc3ccccc3s2)c(C)c1Oc1ccccc1O	-77*
Clc1cc(Cl)c2nc(N3CCCCC3)sc2c1	-152*
O=[N+]([O-])c1cc(-c2nnc(-c3ccccc3)o2)ccc1Oc1ccc(Cl)cc1	-95*
CCOC(=O)C1CCN(C(=O)CNC(=O)c2nn(-c3ccc(OC)c(Cl)c3)c(=O)c3ccccc23)CC1	-70*
COc1ccc(COC(=O)c2cc([N+](=O)[O-])ccc2N2CCOCC2)cc1F	68
CC(=O)O/N=C(\N)c1ccc(-c2csnn2)cc1	-128*
CC(=O)c1cccc(NC(=O)c2csc3c2CCCCC3)c1	-67*
CCn1cc(C(=O)NCc2ccco2)c(=O)c2cc(S(=O)(=O)N3CC(C)CC(C)C3)ccc21 (configuration not stated)	82
CCOc1ccc(OCc2cccc(C(=O)N3CCOCC3)c2)cc1	102
COc1ccc(-n2nc(C(=O)NCC(=O)N3CCN(c4ccc(F)cc4)CC3)c3ccccc3c2=O)c(OC)c1	-65*
O=C(Nc1ccn(Cc2ccccc2)n1)c1ccc(F)cc1	-120*
Cc1ccc(SCc2nc(-c3ccccn3)no2)cc1	-106*
SMILES	aSyn 5UTR act
COc1ccc(C(=O)c2cc3cccc(OC)c3o2)cc1	-161*
COc1ccc(C2=NN(C(=O)CN3CCOCC3)C(c3nc4ccccc4[nH]3)C2)cc1 (configuration not stated)	-72*
CCCN(CCC)S(=O)(=O)c1ccc(C(=O)Nc2nnc(-c3cc(OC)cc(OC)c3)o2)cc1	82
CCc1ccc(NC(=O)[C@H](C)NC(=O)C2CCN(C(=O)[C@@H](N)C(C)C)CC2)cc1	-110*
Cc1ccc(C(=O)NNc2c3ccccc3nc3ccccc23)cc1	-87*
C/C(=N/OC(=O)C1CC1)c1cc(-c2ccc(Cl)cc2)no1	-133*
c1ccn2cc(CSC3=NCCS3)nc2c1	-118*
CCOCCCNC(=O)/C(C#N)=C/c1cc(Br)c(O)c(Br)c1	-69*
COc1cccc(-c2cc(C(=O)NCC3CCCO3)on2)c1 (configuration not stated)	-64*
Fc1ccc(-c2nnc(-c3ccc(Cl)cc3)o2)cc1	-194*
O=C(c1ccccc1)c1cc2cc(Cl)ccc2[nH]1	-169*
CN(C)S(=O)(=O)c1ccc(C(=O)Nc2ccccn2)cc1	-70*
CC(=O)N1CC(=O)N=C1SCC(=O)Nc1nc(C)c(-c2ccccc2)s1	-79*
O=C(/C=C/c1ccc(F)cc1)Nc1nc2ccccc2[nH]1	-129*
Clc1cc(Cl)c(OCc2nc(-c3ccccn3)no2)cc1Cl	-85*
Cc1ccc(Cn2cccc(-c3nc4ccccc4s3)c2=O)cc1	-194*
COc1cccc(/C=C2\SC(N3CCCC(C)C3)=NC2=O)c1OC (configuration not stated)	-100*
O=C(Nc1ccc(F)c(Cl)c1)c1ccc2c(=O)n3c(nc2c1)CCCCC3	-166*
CCCS(=O)(=O)c1cnc(C2COc3ccccc3O2)nc1N (configuration not stated)	68
O=C(OCC(=O)N1CCN(c2ccccc2)CC1)c1ccccc1[N+](=O)[O-]	-141*
Brc1ccccc1-n1nnc(-c2nccs2)n1	-97*
COc1ccc(CCn2c(C3CCCCC3)nc3c(c(=O)c4ccccc4n3C)c2=O)cc1	75
COc1ccc2cc(C(=O)NCc3ccco3)c(=O)oc2c1	-93*
Cc1cccc(C(=O)Nc2ccccc2C(=O)OCC(=O)Nc2ccc(C#N)cc2)c1	-100*
Fc1ccc(-c2nnc(SCc3cccnc3)o2)cc1	-76*
SMILES	aSyn 5UTR act
CC(/C=N/NC(=O)Cc1cccn1C)=C\c1ccco1	-69*
Cc1ccc(-c2nc3cccnc3s2)cc1NC(=O)c1ccco1	-198*
CCS(=O)(=O)c1ccc(N=Nc2ccc(O)c3ncccc23)c(OC)c1	78
CCN(CC)S(=O)(=O)c1cc(C(=O)Oc2cccc(-c3cnc4ccccc4n3)c2)ccc1Br	-99*
O=C(Cn1cnc2c(oc3ccccc32)c1=O)c1ccccc1	-106*
COc1ccc(CCC(=O)NCCS(=O)(=O)N2CCN(c3ccccc3OC)CC2)cc1	-112*
Cc1ccccc1OCc1nc2ccccc2c(=O)n1N	-113*
Oc1ccccc1C1=Nc2ncnn2C(c2ccccc2)C1 (configuration not stated)	-68*
